SARS PLP yeast – inhibitors of SARS-CoV papain-like protease in yeast. Potency, µM (titrated, usually from 32.9 µM), for inactives: at the highest dose activity, positive = growth rescue, usual class: activators. AID 485353. S. cerevisiae expressing SARS-CoV PLpro, growth rescue. 0.19% of 330,000 active; calls by dose curve; also: potency is read from the fitted curve at half-maximal effect; 0% is about no effect; nearly all actives have a fitted effect of over 55% in size
AmpC detergent – inhibitors of E. coli AmpC beta-lactamase with detergent | 0.041% of 370,000 active | Potency, µM (titrated, usually from 114 µM), without a hit: at the highest dose activity change, negative = inhibition, actives largely listed as inhibitors | AmpC hydrolysis of nitrocefin, absorbance 480 nm, 0.01% Triton;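 also: potency is read from the fitted curve at half-maximal effect; 0% = no-compound wells and -100% = no-enzyme wells; nearly all actives have a fitted effect of over 25% in size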
Target sequence (P00811 whole entry, looked up): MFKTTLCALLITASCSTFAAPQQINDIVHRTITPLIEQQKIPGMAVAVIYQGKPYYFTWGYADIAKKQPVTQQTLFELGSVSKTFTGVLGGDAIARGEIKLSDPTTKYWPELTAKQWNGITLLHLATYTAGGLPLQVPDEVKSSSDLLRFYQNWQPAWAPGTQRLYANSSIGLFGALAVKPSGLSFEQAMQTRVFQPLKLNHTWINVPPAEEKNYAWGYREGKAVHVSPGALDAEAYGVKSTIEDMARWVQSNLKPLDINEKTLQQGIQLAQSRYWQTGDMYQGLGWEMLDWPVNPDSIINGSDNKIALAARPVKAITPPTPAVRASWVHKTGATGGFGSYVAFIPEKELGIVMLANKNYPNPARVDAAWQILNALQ
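AmpC (5.3 nM in the dispensed reagent) in 20 mM phosphate pH 7.0 with 0.01% (detergent screen) or 0.0001% Triton X-100 was preincubated with compounds for 15 min at room temperature. Nitrocefin was then added from an 800 uM solution, and hydrolysis was followed at 480 nm.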
Shiga inhibitor – Shiga toxin inhibition; inhibition, % at 38.7 µM; 9.2% of 290,000 active; Vero cells, Shiga toxin protein synthesis inhibition reporter; AID 2315; in the data active = inhibition mostly above about 28%, no sharp cut-off; inactive = mostly below about 43%; also: 0% is about no effect
Cycloheximide cs – affects cycloheximide protein synthesis inhibition readout, counter-screen. 12% of 300,000 active. max response, %. cell reporter, cycloheximide protein synthesis inhibition counterscreen. AID 2314; in the data active = max response mostly above about 13%, no sharp cut-off; inactive = mostly below about 14%; also: read at 38.3 µM for the half of the compounds with a filed dose; 0% is about no effect
AmpC no deterg – AmpC beta-lactamase inhibition without detergent; 0.52% of 330,000 active; AmpC nitrocefin hydrolysis, absorbance 480 nm, 0.0001% Triton; AID 485341; Potency, µM (series often up to 57.1 µM), inactives show at the top dose activity change, negative = inhibition, most hits filed as inhibitors;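 also: potency is read from the fitted curve at half-maximal effect; plate controls were no compound for no effect and no enzyme for full effect; nearly all actives have a fitted effect of over 20% in size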
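20 mM phosphate pH 7.0 + 0.01% (detergent screen) or 0.0001% Triton X-100; 5.3 nM AmpC reagent; cpd preinc 15 min RT; nitrocefin (800 uM stock) to start; A480 q20 s × 4 min; Activity was normalised to no-enzyme and no-compound control wells.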
AMA1-RON2 inh – inhibitors of Plasmodium falciparum AMA1-RON2 interaction | AlphaScreen AMA1-biotinylated RON2 peptide binding | Potency, µM (titrated, usually from 58.2 µM), for inactives: top-dose activity change, negative = inhibition, hits mostly inhibitors | 0.2% of 360,000 active | AID 720542;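 also: potency is read from the fitted curve at half-maximal effect; 0% = vehicle wells and -100% = peptide control; nearly all actives have a fitted effect of over 45% in size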
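AMA1 (3D7) with his tag at 25 nM final met compounds first, then biotinylated RON2 peptide at 25 nM; detection used donor plus acceptor beads, 10 µg/mL apiece, read by AlphaScreen after 30 min at room temperature.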
Active calls of the source: *; [ ] = remark or other dose. The full list was thinned out, with hits kept by preference. Unless noted, calls follow the shape of the dose curve; as a rule, active = well fitted curve in the direction sought with a large enough effect; inconclusive = small, poorly fitted or top-dose-only effect, or another doubt; inactive = no such curve, though single readings can be large; an effect the other way counts as inactive or inconclusive.

How did CC(C(=O)Nc1ccc(Br)cc1)N(C)CC(=O)NCc1ccco1 (stereo not drawn) do in these assays?
SARS PLP yeast: 11%; AmpC detergent: inconclusive; AmpC no deterg: -7%; AMA1-RON2 inh: 4%

How did O=C(N/N=C/c1cc(Br)cc(Cl)c1O)c1ccc2c(c1)OCO2 do in these assays?
AMA1-RON2 inh: 7%

Results for O=C(N/N=C/c1ccc(OCc2ccccc2)cc1)c1cc[n+](Cc2ccccc2)cc1 ?
SARS PLP yeast: 9%; AmpC detergent: -1%; Shiga inhibitor: 37*; Cycloheximide cs: 20*; AmpC no deterg: 77%; AMA1-RON2 inh: 33%

Results for CN1N=C2c3ccccc3CCC2C1c1ccc(F)cc1 (stereo not drawn) ?
SARS PLP yeast: -2%; AmpC detergent: -5%; Shiga inhibitor: 87*; Cycloheximide cs: 76*; AmpC no deterg: -7%; AMA1-RON2 inh: -18%

How did CC(=O)Oc1ccc2c(=O)c(-c3ccccc3)coc2c1 do in these assays?
SARS PLP yeast: -5%; AmpC detergent: -8%; Shiga inhibitor: 80*; Cycloheximide cs: 38*; AmpC no deterg: -15%; AMA1-RON2 inh: 4%

Results for CC(NC(=O)C12CC3CC(C)(CC(C)(C3)C1)C2)c1ccncc1 (stereo not drawn) ?
SARS PLP yeast: 1%; AmpC detergent: -13%; Shiga inhibitor: -18; Cycloheximide cs: -3; AmpC no deterg: 2%; AMA1-RON2 inh: -22%

What do the screens show for `O=C(Cn1nnc(-c2ccc(N3CCOCC3)cc2)n1)N1CCOCC1`?
SARS PLP yeast: 0%; AmpC detergent: -6%; Shiga inhibitor: 34*; Cycloheximide cs: 34*; AmpC no deterg: -6%; AMA1-RON2 inh: -1%

How did COc1ccc(NC(=O)C2CCN(C(=O)c3cccs3)CC2)c(OC)c1 do in these assays?
SARS PLP yeast: -6%; AmpC detergent: 1%; Shiga inhibitor: -8; Cycloheximide cs: -2; AmpC no deterg: -3%; AMA1-RON2 inh: -2%

How did O=C(Nc1ccc(Cl)cc1)N1CCOCC1 do in these assays?
SARS PLP yeast: 0%; AmpC detergent: 0%; Cycloheximide cs: 14*; AmpC no deterg: -7%; AMA1-RON2 inh: 8%

What do the screens show for `COc1ccc2c(c1)-c1c(sn(-c3ccccc3)c1=S)C(C)(C)N2`?
SARS PLP yeast: -1%; AmpC detergent: -13%; Shiga inhibitor: 19; Cycloheximide cs: -6; AmpC no deterg: -32%; AMA1-RON2 inh: 13µM*

How did Cc1ccc(OC(=O)CCS(=O)(=O)c2ccc(C)cc2)cc1 do in these assays?
SARS PLP yeast: 6%; AmpC detergent: -8%; Shiga inhibitor: 2; Cycloheximide cs: -4; AmpC no deterg: 4%; AMA1-RON2 inh: -4%

Results for COc1cc(Cl)cc(/C=N\NC(=O)c2ccc3c(c2)OCO3)c1O ?
AMA1-RON2 inh: -57%

What do the screens show for `CNCc1ccccc1OCc1ccccc1F`?
SARS PLP yeast: 3%; AmpC detergent: -3%; Shiga inhibitor: -14; Cycloheximide cs: -4; AmpC no deterg: -14%; AMA1-RON2 inh: 0%

Results for Cn1c2ccccc2c2cc(C(=O)NNS(=O)(=O)c3ccc(F)cc3)sc21 ?
SARS PLP yeast: -2%; AmpC detergent: 0%; Shiga inhibitor: 9; Cycloheximide cs: -3; AmpC no deterg: inconclusive; AMA1-RON2 inh: -10%

How did CSC1(SC2=NCCN2)SC2(NCCN2)S1 do in these assays?
AMA1-RON2 inh: 52%

What do the screens show for `CNc1ccc(Br)cc(C(=O)/C=C/c2ccc3c(c2)OCO3)c1=O`?
SARS PLP yeast: -11%; AmpC detergent: 0%; Shiga inhibitor: 74; Cycloheximide cs: 25*; AmpC no deterg: -57%; AMA1-RON2 inh: inconclusive

Results for NC(=S)Cc1nc(-c2ccccc2)cs1 ?
SARS PLP yeast: 3%; AmpC detergent: inconclusive; Shiga inhibitor: -6; Cycloheximide cs: 6; AmpC no deterg: -27%; AMA1-RON2 inh: 16%

What do the screens show for `COc1ccccc1CNc1ccccc1F`?
SARS PLP yeast: 0%; AmpC detergent: 4%; Shiga inhibitor: 24; Cycloheximide cs: 17*; AmpC no deterg: -9%; AMA1-RON2 inh: 10%

Results for C[N+]1(C)CCC[C@H]1C(=O)[O-] ?
Shiga inhibitor: -5; Cycloheximide cs: -4

What do the screens show for `O=C/C=C/c1c(-c2ccccc2)cc2oc3ccccc3cc1-2`?
SARS PLP yeast: -11%; AmpC detergent: -13%; Shiga inhibitor: 77; Cycloheximide cs: 27*; AmpC no deterg: -38%; AMA1-RON2 inh: -22%

Results for CCOC(=O)N/N=C/c1ccc(Oc2ccccc2)cc1 ?
SARS PLP yeast: 11%; AmpC detergent: -1%; Shiga inhibitor: 104*; Cycloheximide cs: 41*; AmpC no deterg: -7%; AMA1-RON2 inh: -4%

What do the screens show for `COc1ccccc1CN(Cc1cc2cc(C)ccc2[nH]c1=O)Cc1nnnn1Cc1ccco1`?
SARS PLP yeast: -3%; AmpC detergent: -14%; Shiga inhibitor: 53*; Cycloheximide cs: 13; AmpC no deterg: -10%; AMA1-RON2 inh: -8%

How did CC1Cc2ccccc2N1C(=O)CSc1ncc(-c2ccc(F)cc2)n1C (stereo not drawn) do in these assays?
SARS PLP yeast: inconclusive; AmpC detergent: -8%; Shiga inhibitor: 75*; Cycloheximide cs: 61*; AmpC no deterg: 23%; AMA1-RON2 inh: inconclusive

What do the screens show for `COc1ccc(CC(C)N2CCN(c3ccccc3)CC2)cc1OC` (stereo not drawn)?
SARS PLP yeast: 3%; AmpC detergent: inconclusive; Shiga inhibitor: -27; Cycloheximide cs: -3; AmpC no deterg: -2%; AMA1-RON2 inh: 9%

Results for O=C(c1cc(-c2ccco2)on1)N1CCOCC1 ?
SARS PLP yeast: 0%; AmpC detergent: 2%; Shiga inhibitor: 47*; Cycloheximide cs: 27*; AmpC no deterg: -14%; AMA1-RON2 inh: -1%

Results for O=C(c1cc(-c2cccs2)nc2ccccc12)N1CCN(S(=O)(=O)c2cccc(F)c2)CC1 ?
SARS PLP yeast: -4%; AmpC detergent: 0%; Shiga inhibitor: 30*; Cycloheximide cs: 32*; AmpC no deterg: 11%; AMA1-RON2 inh: -6%

Results for CCc1ccc(S(=O)(=O)NCCc2csc(-c3cccnc3)n2)s1 ?
SARS PLP yeast: -13%; AmpC detergent: 3%; Shiga inhibitor: -7; Cycloheximide cs: 3; AmpC no deterg: 35µM*; AMA1-RON2 inh: 12%

How did CCNC(=S)N/N=C/c1ccc(OCC(=O)Nc2ccc(OC)cc2)c(OC)c1 do in these assays?
SARS PLP yeast: 6%; AmpC detergent: -1%; Shiga inhibitor: -8; Cycloheximide cs: -1; AmpC no deterg: -35%; AMA1-RON2 inh: 64%
